Experimental findings from PubChem BioAssay AID1347076 (National Center for Advancing Translational Sciences (NCATS), 2019) are described below.

The structures appear in SMILES notation. Screen size: about 400,000 compounds; about 13,000 (3.2%) were called active. Another 18% or so got no clear call; they are omitted. This is one part of a sample in which actives are shown more often than they occur. A number with no mark means an inactive call. Calls come from the whole dose curve; as a rule, active = well fitted cell-killing curve with a large enough effect; inconclusive = small, poorly fitted or top-dose-only effect, or effect the other way; inactive = flat fitted curve, though single readings scatter.
% is set by controls: 0 for no effect and ±100 for the full control effect; potency is the fitted concentration of half-maximal effect.

This assay is described as follows: qHTS assay for MDR1-selective chemotherapeutics: Primary screen using the drug-selected MDR subline cells KB-V1. Note: nearly all actives have a fitted effect of over 60% in size. To be noted: KB-V1 MDR cells viability, CellTiter-Glo, 72 h; series mostly up to 46.1 µM; activity change, negative = cytotoxicity: at the top concentration. The method, boiled down: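 Cytotoxicity via CellTiter-Glo luminescence after 72 h compound exposure at 37 degrees C. Cells: drug-selected KB-V1 line, DMEM phenol-red free plus 10% FBS. Compounds tested at multiple concentrations; normalized data fitted to concentration-effect curves.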
As for `CC(C)(C)OC(=O)N1CCC(c2c(C(=O)N3CCN(c4cccc(Cl)c4)CC3)cnn2-c2cccc(Cl)c2)CC1`, the “activity change, negative = cytotoxicity” value is -27.3%.
Take `Cc1cc2nc(NC(=O)c3ccc(S(=O)(=O)N4CCOCC4)cc3)sc2cc1C`: the “activity change, negative = cytotoxicity” value was 0%.
Still for that read-out and setting: then `O=c1[nH]c(N2CCN(Cc3ccc4c(c3)OCO4)CC2)nc2c1CCCC2`, with 0.611%; and `C(=C\c1ccccc1)/CSc1nnc(-c2cccnc2)n1Cc1ccco1`, with 0%; and `CN1CCN(C(CNC(=O)c2ccccc2F)c2ccc3c(c2)OCO3)CC1` (stereo not given), with -3.27%.
For `CCCCCc1c(-c2cccc(Br)c2)ncn1CCc1ccccc1OC`, the Potency was 11.6 µM (active).
In the case of `O=C(c1ccc2c(c1)OCCO2)C1CCN(S(=O)(=O)c2cccc(F)c2)CC1`, the Potency is 20.6 µM (active).
Consider `CC(C)(C)c1ccc(C(=O)NCCn2c(N)c(C#N)c3nc4ccccc4nc32)cc1`, for which the “activity change, negative = cytotoxicity” value was -6.17%.
On to `CC(=O)c1ccc(NC(=O)c2ccc3c(Cl)c4c(nc3c2)CCCC4)cc1`, for which the Potency was 16.4 µM (active).
Regarding `CCCn1nc(C(=O)OCc2nc(N)nc(Nc3ccccc3C)n2)c2ccccc2c1=O`, the Potency is 20.6 µM (active).
Take `Cc1cc([N+](=O)[O-])ccc1NS(=O)(=O)c1ccccc1`: the “activity change, negative = cytotoxicity” value is -13.9%.
On the same count and under the same terms, the figure for `Cc1nn(-c2ccccc2)c(Cl)c1C(=O)Nc1ccccc1` is 0%; for `CCCCNC(=O)C[C@@H]1C[C@@]2(C(=O)OCC)CCC=C2N(Cc2ccco2)C1=O` it is 18.7%; for `COc1ccc2c(C)c(CCC(=O)NCc3ccc(OC)c(OC)c3)c(=O)oc2c1` it is -7.69%.
Still for that read-out and setting: the figure for `O=C(Nc1ccn(Cc2ccccc2)n1)c1cccc(F)c1` is 0%.
On to `Cc1cc2c(cc1C)NC(c1ccccn1)C1=C(CC(C)(C)CC1=O)N2` (stereo not given), for which the “activity change, negative = cytotoxicity” value was -1.56%.
On the same count and under the same terms, the figure for `O=C(Nc1ccc(C(=O)O)cc1)/C(=C\c1ccccc1)NC(=O)c1ccc(Br)cc1` is 2.86%.
On the same count and under the same terms, then `Cc1cccc(Cn2c(CN3CCC(C(=O)NCc4ccccc4Cl)CC3)cc3ccccc32)c1`, with 4.63%; and `COc1ccc(Cn2cc(C(=O)c3ccc(C)cc3)c(=O)c3cc(OC)c(OC)cc32)cc1`, with 19.4%.
With `CC(=O)Nc1ccc(SC[C@H](Cc2ccccc2)N2CC[C@@H](C)CCC2=O)cc1`, the “activity change, negative = cytotoxicity” value was 0.636%.
Same read-out and setting: then `CC(C)C[C@@H]1Cc2[nH][nH]c(=O)c2[C@H](CCc2ccccc2)O1`, with -23.4%.
Same read-out and setting: the figure for `Cc1ccc(C(=O)N[C@H](C(=O)N2CCN(c3ncccn3)CC2)C(C)C)cc1` is -6.89%.
With `COc1cc(/C=N/NC(=O)Nc2ccccc2)ccc1OCCOc1ccccc1C`, the Potency is 2.31 µM (active).
In the case of `COc1cc2nnn(-c3ccncc3)c2cc1OC`, the “activity change, negative = cytotoxicity” value is -1.5%.
On the same count and under the same terms, the figure for `CC(=O)c1ccc(-c2cnc3c(NC=O)cc(-c4cccc(NS(C)(=O)=O)c4)cn23)cc1` is 0.977%.
With `O=C(C[C@H]1C[C@H]2c3cc(NS(=O)(=O)c4ccc(F)cc4)ccc3O[C@H]2[C@H](CO)O1)NCc1cc(F)ccc1F`, the “activity change, negative = cytotoxicity” value is 5.71%.
The same measure, in the same setting: the figure for `Cc1noc(C)c1NC(=O)N(C)C[C@@H]1Oc2cc(Br)ccc2S(=O)(=O)N([C@@H](C)CO)C[C@H]1C` is 12.1%; for `Nc1ccc(C(=O)N2CCN(S(=O)(=O)c3ccc(Cl)cc3)CC2)cc1[N+](=O)[O-]` it is -19.1%.
Turning to `CC(=O)c1ccc(NC(=O)CSc2nc3ccccc3c(=O)n2CCCN2CCOCC2)cc1`, the “activity change, negative = cytotoxicity” value is -11.8%.
Same read-out and setting: then `Cc1ccccc1NC(=O)Cc1nc(COC(=O)C(C)(C)Oc2ccc(Cl)cc2)cs1`, with 9.47%.
On to `COc1cccc(NCCC(=O)c2cccc([N+](=O)[O-])c2)c1`, for which the “activity change, negative = cytotoxicity” value is 0%.
On the same count and under the same terms, the figure for `Cc1ccc(CNC(=O)c2c(-c3ccccc3)noc2C)cc1` is 6.43%.
On to `CCc1nc2c(OCc3ccc(C(=O)OC)cc3)cccn2c1N(C)C(=O)C(C)C`, for which the “activity change, negative = cytotoxicity” value was 0.64%.
Same read-out and setting: then `Cc1ccc(C(O)c2ncc(-c3ccccc3F)[nH]2)cc1F` (stereo not given), with 3.69%.
With `COc1cc(S(=O)(=O)N2CCN=C2c2ccccc2)ccc1Cl`, the Potency was 16.4 µM (active).
For `Cn1c(=O)[nH]c(=O)c2c1nc(Br)n2CCCCSc1nc2ccccc2o1`, the “activity change, negative = cytotoxicity” value is -10.4%.
On the same count and under the same terms, then `COc1cc(OC)c2c(c1)OC(=O)CC2c1cc(OC)c(OC)c(OC)c1` (stereo not given), with 6.5%; and `O=S1(=O)CC(N2CCN(Cc3ccccc3F)CC2)CN1Cc1cn(Cc2cccc(C(F)(F)F)c2)nn1` (stereo not given), with 6.44%.
For the molecule `Cc1cc2c3ccccc3[nH]c(=O)n2n1`, the “activity change, negative = cytotoxicity” value was 15.2%.
Still for that read-out and setting: the figure for `CCOC(=O)c1ccc(NC(=O)Cc2cccs2)cc1` is -14.2%; for `Cc1cccc(-c2nc(SCC(=O)Nc3cc(C)on3)c3c(=O)n(C)c(=O)n(C)c3n2)c1` it is 8.61%; for `COc1ccc(CNC(=O)C2CCN(C(=O)c3ccccc3)CC2)cc1` it is 19%.
Same read-out and setting: then `O=C(Nc1ccc(N2CCOCC2)cc1)c1cccc2c(-c3ccc(F)c(F)c3)coc12`, with -1.2%.
Take `O=C(NC1CCCCCC1)C1CCN(C(=O)c2ccc(Cl)cc2)CC1`: the Potency was 14.6 µM (active).
As for `COc1ccccc1CC(=O)Nc1ccc([N+](=O)[O-])cc1OC`, the Potency is 16.4 µM (active).
For `CSc1ccc(CN2CCC2(C)C(=O)Nc2ccc(C)c(O)c2)cc1` (stereo not given), the “activity change, negative = cytotoxicity” value was 4.69%.
Still for that read-out and setting: then `CCN(CC)C(=O)C(C)N1c2cccc3cccc(c23)S1(=O)=O` (stereo not given), with -11.9%; and `COc1ccc(C(C)(O)c2nc(-c3ccc(C)c(C)c3)cs2)cc1` (stereo not given), with 8.75%.
Consider `CCC(c1nnnn1C1CCCC1)N(Cc1cccs1)Cc1cc2cccc(C)c2[nH]c1=O` (stereo not given), for which the Potency was 23.1 µM (active).
On the same count and under the same terms, the figure for `CSc1ccc(S(=O)(=O)NCc2ccc(Cl)cc2)cc1` is 23.1 µM (active).
